# HSF1 inh = HSF1 inhibition. NIH3T3-HGL HSE-luciferase, MG132-induced, luminescence 8 h; hits give low values. activity change, negative = inhibition, % at 7.5 µM (by protocol). actives 0.77% (n = 300,000);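 active = more than half of replicate wells show activity change below -50%, luminescence cut by over half; inconclusive = some wells, but at most half, below -50%; inactive = no replicate well below -50%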;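 also: luciferase reports HSF-1 transcriptional activity via heat shock element; 0% = median of DMSO wells and -100% = zero luminescence signal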
# HSF1 activator = increases HSF-1 driven luciferase reporter signal; NIH3T3-HGL HSF-1 luciferase reporter, MG132, 8 h; 100% = twice DMSO control signal; activation, % at 9 µM; actives 1.7% (n = 300,000);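 active = mean replicate activation of at least 50% with a set share of replicates each reaching 50%; inconclusive = only one of those two conditions met; inactive = mean below 50% and too few replicates reaching it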;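 also: 0% = median of the neutral control wells and 100% = twice that signal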
# DAX1 inh = inhibitors of human orphan nuclear receptor DAX1 (NR0B1) | inhibition, % at 6.75 µM | AID 504766 | actives 0.99% (n = 340,000) | HEK293 Gal4-DAX1 luciferase reporter, luminescence;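 active = inhibition above the mean over all tested compounds plus 3 SD, cut at about 4.2% in these data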;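 also: 0% = DAX1-transfected cells with DMSO and 100% = empty-vector control cells with DMSO; inhibition shows as a rise in luminescence from relieved DAX1 repression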
# Target sequence (P51843 207-470 limits assumed): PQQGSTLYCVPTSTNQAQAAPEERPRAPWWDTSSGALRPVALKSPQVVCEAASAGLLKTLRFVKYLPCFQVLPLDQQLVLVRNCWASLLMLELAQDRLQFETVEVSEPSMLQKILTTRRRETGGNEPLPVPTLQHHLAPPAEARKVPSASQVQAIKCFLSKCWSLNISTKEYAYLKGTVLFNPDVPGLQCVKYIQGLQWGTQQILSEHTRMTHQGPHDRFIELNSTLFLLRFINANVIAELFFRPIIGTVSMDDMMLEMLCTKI
# AHR act = activates the human aryl hydrocarbon receptor; P35869; AHR-responsive luciferase reporter cells, luminescence; activation, % at 5 µM; actives 2.5% (n = 320,000); AID 2796; in the data active = activation above about 47%;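 also: 0% = vehicle wells and 100% = reference agonist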
# FXN GAA850 act = frataxin GAA850 promoter activation. HEK293 lucGAA850 FXN promoter luciferase reporter, 24 h; percent of 10 µM SAHA response. activation, % at 6 µM. actives 0.56% (n = 360,000). AID 540364;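 active = activation above the average of all compounds screened plus 3 SD, cutoff fixed separately per campaign, cut at about 7.5% in these data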;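 also: 0% = DMSO wells and 100% = 10 µM SAHA wells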
# HSP90 refold inh = HSP90 refolding inhibition in rabbit reticulocyte lysate | luciferase refolding luminescence, 3 h | inhibition, % at 5.6 µM | actives 0.91% (n = 290,000);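 active = inhibition above the screen-wide mean plus 3 SD, computed separately per campaign, cut at about 16% in these data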;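 also: 0% = DMSO wells and 100% = 60 µM geldanamycin wells; inhibitors lower the luminescence because luciferase stays unfolded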
# GAA30 FXN cntr = counter-screen for GAA850 frataxin promoter activators: GAA30 promoter activation | shares compounds with FXN GAA850 act | actives 66% (n = 1,900) | HEK293 lucGAA30 FXN promoter luciferase, 24 h; DMSO = 0%, 5 µM ipriflavone = 100% | activation, % at 6 µM;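 active = mean activation above the mean of solvent-only control wells plus 3 SD, cut at about 22% in these data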;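 also: counterscreen of GAA850 promoter hits where activity marks nonselective or luminescence artifacts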
# GAA850 confirm = GAA850 FXN promoter activation confirmation | shares compounds with FXN GAA850 act | HEK293 lucGAA850 FXN promoter luciferase reporter, 24 h; 100% = activation by SAHA | activation, % at 6 µM | actives 86% (n = 1,900) | AID 588351;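 active = mean activation above a set limit taken from the primary screen, cut at about 8% in these data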;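 also: 0% = DMSO wells and 100% = 10 µM SAHA wells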
# Starred values were filed as active, the others as inactive; ? = inconclusive; nt = no result given; ! = a repeat was not active. An excerpt weighted towards active compounds, which were near 5.9% of everything screened.
SMILES,HSF1 inh,HSF1 activator,DAX1 inh,AHR act,FXN GAA850 act,HSP90 refold inh,GAA30 FXN cntr,GAA850 confirm
COC(=O)c1cn(NC(=O)CC2CCCCC2)c(=O)c2ccccc12,-2,6,0,17,0,5,nt,nt
O=C1CSc2ccc(C(=O)NCCC3=CCCCC3)cc2N1,23,36,0,7,7.8*,1,76*,24*
NC(CCc1ccccc1)c1csc(NC(=O)Nc2ccccc2Oc2ccccc2)n1 (stereo not given),nt,nt,nt,nt,11*,nt,9,16*
C/C(=N/NC(=O)c1ccc(Br)o1)C(C)C,9,-5,1,16,9.1*,-3,16,7
COC(=O)c1ccc(COc2cccnc2[N+](=O)[O-])cc1,8,7,-1,-1,3,10,nt,nt
COc1ccc(/C=N/n2c(-c3n[nH]c4c3CCC4)n[nH]c2=S)c(OC)c1OC,-5,6,-1,25,0,5,nt,nt
CCOC(=O)C1=C(COC(=O)/C=C/c2cccc(OC)c2OC)NC(=O)NC1C (stereo not given),-4,30,0,-1,3,0,nt,nt
COC(=O)CN1C(c2cccc(Cl)c2)=Nc2ccc(Cl)cc2C1c1ccccc1 (stereo not given),42,64*,0,15,8.5*,4,39*,15*
NNC(=O)c1cc(Cl)ccc1Cl,-7,4,-1,20,-5,1,nt,nt
O=C(/C=C/c1ccccc1)c1ccccc1,14,19,-1,-4,0,3,nt,nt
COc1ccc(S(N)(=O)=O)cc1C(=O)OCC(=O)Nc1ncc(Cl)c(C)c1Cl,nt,nt,0,13,3,nt,nt,nt
O=C(COC(=O)c1cccs1)Nc1nc(-c2ccccc2)cs1,21,27,-1,10,1,3,nt,nt
N/C(=N\OC(=O)c1ccc2ccccc2c1)c1ccc(Br)cc1,5,22,-1,21,0,1,nt,nt
Cn1c(SCC(=O)Nc2ccc(Cl)cc2F)nnc1-c1ccco1,-2,29,0,-3,2,6,nt,nt
Cc1c(C=O)c2cc(OCc3ccccc3)ccc2n1C,27,34,1,-1,7.7*,-6,105*,32*
CC1(C(=O)OCc2cc(=O)n3cc(Br)ccc3n2)CC1(Cl)Cl (stereo not given),nt,nt,0,9,8.9*,1,99*,40*
CC12CCCC(CC(=O)O)(C1)NC(=O)C2 (stereo not given),nt,nt,0,nt,-3,nt,nt,nt
CN(C)C(=S)N=c1ssc(=S)n1Cc1ccccc1,nt,nt,-2,nt,21*,nt,4,28*
Cc1ccccc1-c1cc2nc(NCc3ccccc3)n(C)c(=O)c2s1,nt,nt,nt,nt,-1,nt,nt,nt
NC(=O)c1ccsc1NC(=O)CSc1ccccc1F,22,58*,1,5,8.2*,-3,89*,27*
CCOC(=O)C(C)Oc1cccc2c(=O)n(CC(=O)Nc3ccc4c(c3)OCCO4)ccc12 (stereo not given),-26,-41,0,-1,11*,-4,4,-1
COc1ccccc1CNC(=O)COc1cc(O)c2c(c1)OC(C)(C)CC2=O,nt,nt,nt,nt,0,nt,nt,nt
Cc1cccc(-c2ocnc2C(=O)Nc2ncc(C)s2)c1,nt,nt,2,nt,0,nt,nt,nt
C=CCN(C(=O)Cc1cccs1)c1nc(-c2ccc(S(C)(=O)=O)cc2)cs1,1,5,-1,12,0,4,nt,nt
Cc1ccn2c(=O)nc(SCC(=O)NCc3ccccc3Cl)nc2c1,0,7,-1,0,2,nt,nt,nt
SMILES,HSF1 inh,HSF1 activator,DAX1 inh,AHR act,FXN GAA850 act,HSP90 refold inh,GAA30 FXN cntr,GAA850 confirm
Cc1cc(=O)n(CC(=O)O)c2ccccc12,-2,1,1,0,1,1,nt,nt
Cc1ccnc(NC(=O)CCCOc2cc(=O)n(C)c3ccccc23)c1,20,29,7.0*,22,8.8*!,-1,68*,61*
O=c1[nH]c2ccccc2nc1/C=C/c1ccc(O)cc1,36,39,0,nt,7.6*,-1,121*,35*
COc1ccc(CCN2CC(C(=O)N(C)CC(=O)Nc3cccc(F)c3)CC2=O)cc1OC (stereo not given),0,-6,0,1,-1,0,nt,nt
[O-][N+]1=c2ccc(Nc3ccccc3)cc2=NC12CCCCC2,17,22,-1,18,10*,9,46*,70*
O=[N+]([O-])c1ccc(Sc2cccc3cccnc23)cc1,23,41,0,0,9.3*,2,83*,30*
COc1ccc(/C=C2\OC(=O)c3c(OC)cccc32)cc1OC,39,76*,1,-1,11*,1,111*,45*
Cc1cccc(NS(=O)(=O)c2ccc(C)c(C(=O)NCCCN3CCOCC3)c2)c1,nt,nt,0,nt,0,nt,nt,nt
COc1ccccc1C(=O)N/C(=C\c1cn(S(=O)(=O)N(C)C)c2ccccc12)C(=O)N1CCCC1,5,5,0,1,0,-6,nt,nt
CC1(C(=O)NS(=O)(=O)c2ccc(Br)cc2)CCN1C(=O)CCc1ccccc1 (stereo not given),nt,nt,nt,nt,-1,nt,nt,nt
Cc1ccc(NC(=O)C(NC2CCCc3ccccc32)c2ccccc2)c([N+](=O)[O-])c1 (stereo not given),7,1,0,22,9.6*,2,15,17*
Cc1ccccc1N1CCN(S(=O)(=O)C[C@]23CCC(CC2NC(=O)[C@@H](N)CCS(C)(=O)=O)C3(C)C)CC1 (stereo not given in full),nt,nt,-1,0,5,nt,nt,nt
Nc1c(Cl)ncnc1N/N=C/c1ccc(O)cc1,-3,0,0,20,7.8*,-2,52*,14*
Cc1cc(C(=O)COC(=O)c2ccc(Cl)c(S(N)(=O)=O)c2)c(C)n1C1CC1,30,39,1,-2,4,nt,nt,nt
C/C=C/Cn1c(SCc2ccc(Cl)cc2)nc2c1c(=O)[nH]c(=O)n2C,7,32,-1,4,11*,-4,17,17*

# Compound activity (PubChem BioAssay)
